Results published in the supplement of paper PMC10849652.
Targets with a hit are over-represented here; the source holds about 8,800 in all. About 0.5% of all pairs of compound and target were hits.

Key:
Test in all cases: log2 fold change, soluble protein after heating vs DMSO (PISA); higher = thermal stabilisation; K562 lysate, 10 uM; active = over 0.2 and 3.5 SD of the protein, either way, in both replicates (recomputed)
[1] = compound: CS(=O)(=O)CCNCc1ccc(-c2ccc3ncnc(Nc4ccc(OCc5cccc(F)c5)c(Cl)c4)c3c2)o1 [lapatinib]
Outline: (§1)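 K562 pellets were dounce-homogenised in PBS pH 7.4 with 1 mM MgCl2, and the crude extract at 1 mg/mL protein was treated with 10 μM compound for 30 min. Aliquots were heated for 3 min across 48°C-58°C, pooled, and brought to 0.5% NP-40 at 4°C; soluble protein was the supernatant after 21,000xg for 90 min. Soluble protein was quantified by TMTpro 16plex LC-MS/MS with channel sums equalised, and reported as log2 fold change in thermal stability against DMSO controls, with values from duplicates.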

[2] = compound: CS(=O)(=O)N1CCN(Cc2cc3nc(-c4cccc5[nH]ncc45)nc(N4CCOCC4)c3s2)CC1 [pictilisib]
Outline: as §1

[3] = compound: C[C@@H](Oc1cc(-c2cnn(C3CCNCC3)c2)cnc1N)c1c(Cl)ccc(F)c1Cl [crizotinib]
Outline: as §1

[4] = compound: C[C@H](C1=CC=C(C=C1)C(=O)NC2=C3C=CNC3=NC=C2)N
Outline: as §1

[5] = compound: C[C@H](Nc1ncnc2nc[nH]c12)c1cc2cccc(Cl)c2c(=O)n1-c1ccccc1 [duvelisib]
Outline: as §1

[6] = compound: Cc1cc(Nc2cc(CN3CCOCC3)c3nc(C)c(Cc4ccc(Cl)cc4F)n3n2)n[nH]1 [gandotinib]
Outline: as §1

[7] = compound: Cc1cc(Nc2cc(N3CCN(C)CC3)nc(Sc3ccc(NC(=O)C4CC4)cc3)n2)n[nH]1 [tozasertib]
Outline: as §1

[8] = compound: Cc1ccc(-n2nc(C(C)(C)C)cc2NC(=O)Nc2ccc(OCCN3CCOCC3)c3ccccc23)cc1 [doramapimod]
Outline: as §1

[9] = compound: Cc1ccc(NC(=O)c2ccc(CN3CC[C@H](N(C)C)C3)c(C(F)(F)F)c2)cc1Nc1nccc(-c2cncnc2)n1 [bafetinib]
Outline: as §1

[10] = compound: Cc1cccc(CC(=O)N2CCc3c2ccc(-c2cn(C)c4ncnc(N)c24)c3F)n1
Outline: as §1

Measured: log2 fold change

TARBP2 (UniProt Q15633)
inactive: [1] 0.035 | [2] -0.098 | [3] -0.092 | [4] 0.001 | [5] 0.07 | [6] -0.08 | [7] -0.057 | [8] 0.028 | [9] -0.028 | [10] 0.022

TANK (UniProt Q92844)
UniProt Q92844, sequence (Q92844 whole entry, looked up): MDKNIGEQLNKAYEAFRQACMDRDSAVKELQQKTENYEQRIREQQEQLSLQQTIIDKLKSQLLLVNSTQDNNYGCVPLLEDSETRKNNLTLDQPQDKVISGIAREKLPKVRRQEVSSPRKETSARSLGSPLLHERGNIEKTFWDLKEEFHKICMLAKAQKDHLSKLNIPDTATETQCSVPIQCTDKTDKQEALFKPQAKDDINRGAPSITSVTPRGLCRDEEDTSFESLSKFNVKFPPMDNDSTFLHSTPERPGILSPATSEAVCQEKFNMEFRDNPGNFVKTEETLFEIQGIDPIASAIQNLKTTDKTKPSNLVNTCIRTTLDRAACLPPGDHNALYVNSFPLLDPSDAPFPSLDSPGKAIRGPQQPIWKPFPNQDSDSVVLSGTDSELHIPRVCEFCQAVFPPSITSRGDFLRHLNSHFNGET
inactive: [1] 0.038 | [2] -0.03 | [3] 0.27 | [4] 0.021 | [5] -0.026 | [6] 0.141 | [7] 0.108 | [8] -0.038 | [9] 0.023 | [10] -0.162

SMC4 (UniProt Q9NTJ3)
UniProt Q9NTJ3, sequence (Q9NTJ3 whole entry, looked up): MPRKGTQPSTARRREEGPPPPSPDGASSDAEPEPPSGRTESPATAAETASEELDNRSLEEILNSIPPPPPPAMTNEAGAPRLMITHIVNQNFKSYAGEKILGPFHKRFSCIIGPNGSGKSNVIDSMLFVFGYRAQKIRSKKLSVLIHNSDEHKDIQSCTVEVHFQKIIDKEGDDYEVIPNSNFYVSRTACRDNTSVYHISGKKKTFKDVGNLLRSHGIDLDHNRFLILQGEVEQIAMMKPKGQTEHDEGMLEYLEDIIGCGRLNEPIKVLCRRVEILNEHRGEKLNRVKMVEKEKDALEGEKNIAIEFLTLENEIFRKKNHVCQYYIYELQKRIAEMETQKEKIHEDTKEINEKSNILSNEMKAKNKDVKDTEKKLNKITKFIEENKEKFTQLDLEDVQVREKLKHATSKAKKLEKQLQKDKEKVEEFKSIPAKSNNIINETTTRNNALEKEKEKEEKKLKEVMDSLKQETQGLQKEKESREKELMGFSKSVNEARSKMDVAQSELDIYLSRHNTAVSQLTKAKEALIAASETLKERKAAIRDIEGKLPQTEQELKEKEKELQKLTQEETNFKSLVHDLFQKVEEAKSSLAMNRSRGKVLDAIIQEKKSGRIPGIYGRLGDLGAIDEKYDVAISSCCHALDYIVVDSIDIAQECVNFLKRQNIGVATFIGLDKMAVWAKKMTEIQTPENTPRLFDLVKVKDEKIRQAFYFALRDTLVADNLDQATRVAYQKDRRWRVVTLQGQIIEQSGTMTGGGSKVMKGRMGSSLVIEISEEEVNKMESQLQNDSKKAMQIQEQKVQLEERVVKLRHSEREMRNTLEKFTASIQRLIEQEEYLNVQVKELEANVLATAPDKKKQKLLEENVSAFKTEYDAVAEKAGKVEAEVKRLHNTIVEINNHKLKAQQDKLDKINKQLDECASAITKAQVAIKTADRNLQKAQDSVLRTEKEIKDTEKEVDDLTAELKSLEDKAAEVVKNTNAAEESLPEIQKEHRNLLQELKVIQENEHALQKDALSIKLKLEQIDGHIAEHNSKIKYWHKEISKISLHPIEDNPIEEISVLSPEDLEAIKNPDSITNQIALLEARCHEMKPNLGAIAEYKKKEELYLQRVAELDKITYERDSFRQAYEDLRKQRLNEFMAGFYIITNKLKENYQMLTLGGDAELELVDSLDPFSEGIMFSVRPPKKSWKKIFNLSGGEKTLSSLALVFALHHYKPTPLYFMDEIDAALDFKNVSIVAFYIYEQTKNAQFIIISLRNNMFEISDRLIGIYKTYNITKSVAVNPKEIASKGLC
inactive: [1] -0.028 | [2] -0.002 | [3] -0.007 | [4] 0.068 | [5] 0.009 | [6] -0.154 | [7] -0.012 | [8] -0.026 | [9] -0.021 | [10] -0.051

SOX5 (UniProt P35711)
UniProt P35711, sequence (P35711 whole entry, looked up): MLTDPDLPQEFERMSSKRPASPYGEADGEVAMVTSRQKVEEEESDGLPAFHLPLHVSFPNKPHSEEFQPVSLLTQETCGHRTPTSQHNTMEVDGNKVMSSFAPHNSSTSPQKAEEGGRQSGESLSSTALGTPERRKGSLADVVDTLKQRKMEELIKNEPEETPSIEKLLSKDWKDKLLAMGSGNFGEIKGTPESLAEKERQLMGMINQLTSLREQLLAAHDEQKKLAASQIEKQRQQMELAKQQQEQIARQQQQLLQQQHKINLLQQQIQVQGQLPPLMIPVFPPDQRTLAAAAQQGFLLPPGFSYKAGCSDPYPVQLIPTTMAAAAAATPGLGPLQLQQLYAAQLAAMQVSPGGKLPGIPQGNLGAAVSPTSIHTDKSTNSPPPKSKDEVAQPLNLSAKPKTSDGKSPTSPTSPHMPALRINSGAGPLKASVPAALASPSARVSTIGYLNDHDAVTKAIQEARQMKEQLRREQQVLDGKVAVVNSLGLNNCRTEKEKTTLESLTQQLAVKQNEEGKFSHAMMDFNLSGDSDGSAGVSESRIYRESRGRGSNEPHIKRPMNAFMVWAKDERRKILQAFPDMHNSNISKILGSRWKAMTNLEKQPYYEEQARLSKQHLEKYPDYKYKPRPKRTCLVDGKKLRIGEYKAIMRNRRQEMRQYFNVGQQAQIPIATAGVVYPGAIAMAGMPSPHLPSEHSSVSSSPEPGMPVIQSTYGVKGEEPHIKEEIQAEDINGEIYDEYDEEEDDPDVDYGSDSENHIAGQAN
inactive: [1] 0.137 | [2] -0.019 | [3] 0.006 | [4] 0.007 | [5] -0.073 | [6] 0.06 | [7] -0.017 | [8] 0.026 | [9] -0.235 | [10] 0.007

SLC7A5 (UniProt Q01650)
inactive: [1] -0.004 | [2] 0.026 | [3] -0.069 | [5] 0.051 | [7] -0.012 | [8] 0.019 | [9] 0.046 | [10] 0.129
active: [4] -0.308 | [6] 0.201

SFN (UniProt P31947)
UniProt P31947, sequence (P31947 whole entry, looked up): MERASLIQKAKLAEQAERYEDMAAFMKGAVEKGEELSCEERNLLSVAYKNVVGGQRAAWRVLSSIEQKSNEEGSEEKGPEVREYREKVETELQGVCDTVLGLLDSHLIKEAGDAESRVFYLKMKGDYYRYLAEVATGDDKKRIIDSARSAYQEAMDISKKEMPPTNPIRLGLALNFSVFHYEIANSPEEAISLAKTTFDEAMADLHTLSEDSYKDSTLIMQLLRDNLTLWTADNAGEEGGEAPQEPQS
active: [4] 0.347
inactive: [1] 0.018 | [2] 0.117 | [3] 0.055 | [5] -0.029 | [6] -0.043 | [7] 0.006 | [8] 0.019 | [9] 0.047 | [10] -0.117

STIM1 (UniProt Q13586)
inactive: [1] -0.056 | [2] -0.028 | [3] -0.053 | [4] 0.145 | [5] -0.007 | [6] -0.095 | [7] 0.032 | [8] 0.044 | [9] -0.056 | [10] -0.037

TAF6L (UniProt Q9Y6J9)
inactive: [1] -0.044 | [2] -0.091 | [3] 0.035 | [4] 0.037 | [5] 0.024 | [6] -0.042 | [7] 0.017 | [8] -0.019 | [9] -0.009 | [10] 0.028

SRP54 (UniProt P61011)
UniProt P61011, sequence (P61011 whole entry, looked up): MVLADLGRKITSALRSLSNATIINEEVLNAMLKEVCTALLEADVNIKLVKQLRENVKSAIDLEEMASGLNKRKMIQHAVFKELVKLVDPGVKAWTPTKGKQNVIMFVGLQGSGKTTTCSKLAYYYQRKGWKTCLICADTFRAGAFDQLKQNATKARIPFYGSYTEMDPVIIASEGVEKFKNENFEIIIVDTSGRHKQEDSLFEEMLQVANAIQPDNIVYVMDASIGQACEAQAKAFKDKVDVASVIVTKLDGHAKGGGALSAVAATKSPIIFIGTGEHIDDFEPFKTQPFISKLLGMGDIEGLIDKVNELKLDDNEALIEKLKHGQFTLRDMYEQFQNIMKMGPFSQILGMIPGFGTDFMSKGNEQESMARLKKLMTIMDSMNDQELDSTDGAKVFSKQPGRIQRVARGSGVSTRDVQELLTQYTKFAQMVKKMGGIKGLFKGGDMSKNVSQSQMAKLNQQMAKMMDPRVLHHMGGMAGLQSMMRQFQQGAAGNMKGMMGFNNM
inactive: [1] 0.021 | [2] -0.021 | [3] 0.019 | [4] -0.035 | [5] -0.024 | [6] 0.039 | [7] -0.004 | [8] 0.041 | [9] -0.029 | [10] 0.04

SPNS1 (UniProt Q9H2V7)
inactive: [1] 0.025 | [2] -0.038 | [3] -0.004 | [4] -0.042 | [5] 0.04 | [6] 0.032 | [7] -0.073 | [8] 0.014 | [9] -0.054 | [10] 0.052

SF3B6 (UniProt Q9Y3B4)
UniProt Q9Y3B4, sequence (Q9Y3B4 whole entry, looked up): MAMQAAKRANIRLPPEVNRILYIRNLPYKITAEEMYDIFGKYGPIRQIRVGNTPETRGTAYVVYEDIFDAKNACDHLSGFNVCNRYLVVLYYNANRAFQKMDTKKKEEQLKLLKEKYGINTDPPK
inactive: [1] -0.01 | [2] -0.083 | [3] -0.008 | [4] 0.009 | [5] 0.059 | [6] -0.069 | [7] -0.188 | [8] 0.047 | [9] -0.009 | [10] -0.058

STK25 (UniProt O00506)
UniProt O00506, sequence (O00506 whole entry, looked up): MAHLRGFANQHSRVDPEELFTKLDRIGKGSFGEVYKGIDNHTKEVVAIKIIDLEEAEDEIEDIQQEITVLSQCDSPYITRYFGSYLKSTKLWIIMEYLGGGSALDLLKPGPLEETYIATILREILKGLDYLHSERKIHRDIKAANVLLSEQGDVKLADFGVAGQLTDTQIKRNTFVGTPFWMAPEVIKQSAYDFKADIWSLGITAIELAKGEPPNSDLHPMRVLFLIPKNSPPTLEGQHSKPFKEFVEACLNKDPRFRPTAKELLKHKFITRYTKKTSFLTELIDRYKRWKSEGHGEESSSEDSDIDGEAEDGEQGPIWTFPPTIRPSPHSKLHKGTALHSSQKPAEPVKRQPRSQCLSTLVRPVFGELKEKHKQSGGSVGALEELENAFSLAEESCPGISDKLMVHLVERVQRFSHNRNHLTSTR
inactive: [1] -0.058 | [2] -0.041 | [3] 0.008 | [4] -0.036 | [5] -0.055 | [6] 0.18 | [7] 0.033 | [8] -0.081 | [9] 0.001 | [10] 0.005

TARDBP (UniProt Q13148)
UniProt Q13148, sequence (Q13148 whole entry, looked up): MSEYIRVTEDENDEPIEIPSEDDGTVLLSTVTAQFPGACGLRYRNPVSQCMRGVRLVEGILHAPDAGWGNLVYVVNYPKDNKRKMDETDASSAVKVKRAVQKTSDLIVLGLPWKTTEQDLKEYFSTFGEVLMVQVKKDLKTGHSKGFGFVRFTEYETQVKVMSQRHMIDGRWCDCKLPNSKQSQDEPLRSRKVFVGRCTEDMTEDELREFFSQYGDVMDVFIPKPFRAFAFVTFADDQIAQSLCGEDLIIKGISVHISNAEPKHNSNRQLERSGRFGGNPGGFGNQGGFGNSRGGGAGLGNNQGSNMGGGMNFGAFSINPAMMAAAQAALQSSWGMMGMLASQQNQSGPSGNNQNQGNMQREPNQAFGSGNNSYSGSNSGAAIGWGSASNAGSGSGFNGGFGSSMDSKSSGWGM
inactive: [1] 0.002 | [2] 0.145 | [3] 0.018 | [4] 0.005 | [5] -0.045 | [6] 0.115 | [7] 0.022 | [8] 0.282 | [9] -0.055 | [10] 0.044

SPR (UniProt P35270)
inactive: [1] -0.015 | [3] 0.276 | [4] -0.029 | [5] -0.059 | [7] 0.025 | [8] -0.06 | [9] -0.09 | [10] -0.117
active: [2] 0.472 | [6] 0.467

SPIRE1 (UniProt Q08AE8)
UniProt Q08AE8, sequence (Q08AE8 whole entry, looked up): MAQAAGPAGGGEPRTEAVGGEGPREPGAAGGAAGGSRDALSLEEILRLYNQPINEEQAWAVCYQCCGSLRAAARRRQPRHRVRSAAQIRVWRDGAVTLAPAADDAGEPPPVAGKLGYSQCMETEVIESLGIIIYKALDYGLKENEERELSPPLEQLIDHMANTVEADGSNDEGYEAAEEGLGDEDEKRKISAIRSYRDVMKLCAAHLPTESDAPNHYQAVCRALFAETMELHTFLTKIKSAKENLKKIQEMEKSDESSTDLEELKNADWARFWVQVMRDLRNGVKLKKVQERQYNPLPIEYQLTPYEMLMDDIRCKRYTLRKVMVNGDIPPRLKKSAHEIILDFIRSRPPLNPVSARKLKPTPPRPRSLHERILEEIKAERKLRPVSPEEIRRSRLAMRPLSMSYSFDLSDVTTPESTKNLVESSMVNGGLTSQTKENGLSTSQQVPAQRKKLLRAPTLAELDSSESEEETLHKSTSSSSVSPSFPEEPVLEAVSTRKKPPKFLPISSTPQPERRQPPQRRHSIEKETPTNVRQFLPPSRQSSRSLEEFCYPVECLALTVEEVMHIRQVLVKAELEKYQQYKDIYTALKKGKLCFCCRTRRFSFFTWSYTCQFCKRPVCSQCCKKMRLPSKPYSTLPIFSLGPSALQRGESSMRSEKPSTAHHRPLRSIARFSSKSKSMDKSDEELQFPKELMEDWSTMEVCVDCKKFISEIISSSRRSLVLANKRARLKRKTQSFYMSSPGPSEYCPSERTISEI
active: [4] -0.281
inactive: [1] -0.019 | [2] 0.012 | [3] -0.072 | [5] -0.021 | [6] 0.128 | [7] -0.023 | [8] 0.151 | [9] -0.031 | [10] 0.134
